Data on 59 compounds can be found in PubChem BioAssay AID1063 (University of Pittsburgh Molecular Library Screening Center, 2008).

Molecules are shown by their SMILES. The campaign covered roughly 200,000 compounds. About 18,000 (9%) were called active. The entries come from a sample that favours actives as a whole. Unmarked numbers belong to inactive results. Rule as the data show it: active = inhibition above about 50%; inactive = the rest.

The test in a line: Leishmania major promastigote growth inhibition, primary screen (AID 1063).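 Also: promastigotes grown with compound for 44 hours at 28 °C.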 The note with it: Leishmania major promastigotes, resazurin fluorescence viability; at 10 µM; active compounds read high. Background: The colour change of resazurin is a common sign of viable cells or microbes.
With `S=c1[nH]nc(-c2cccs2)n1/N=C/c1cccs1`, the inhibition was -14.7%.
The value for `COC(C(=O)Nc1ccc(S(=O)(=O)Nc2ccc(C)c(C)c2)cc1)c1ccccc1` (centres undefined) was 56.7% (active); that for `COC(=O)C[n+]1cccc2ccccc21` was 28.5%.
Turning to `CCC(O)C1CCN(Cc2cn(-c3ccc(OC)cc3)nc2-c2cccc(F)c2)CC1` (centres undefined), the inhibition was 30.3%.
Consider `CCC(=O)c1ccc(OCC(O)CN2CCN(c3cccc(C(F)(F)F)c3)CC2)cc1` (centres undefined), for which the inhibition is 13.7%.
In the case of `Cc1ccc2nc3n(c(=O)c2c1)CCC3` it was -7.48%.
In the case of `Cc1cccc2cc(CN(Cc3cccs3)C(c3nnnn3C3CCCC3)C(C)C)c(=O)[nH]c12` (centres undefined) it was 90.3% (active); in that of `OC1CCCN(c2ncnc3c2nnn3Cc2c(F)cccc2Cl)C1` (centres undefined), -5.48%; in that of `COc1ccc(CN(C)Cc2nc3cc(OC)c(OC)cc3c(=O)[nH]2)c(OC)c1`, 1.39%.
The value for `C=CCn1c(SCC(=O)CC(=O)OCC)nc2cc(C(=O)N3CCC(C(N)=O)CC3)ccc2c1=O` was -4.29%; that for `CN(CCC1CCOCC1)Cc1cn[nH]c1-c1ccc(-c2ccccc2)cc1` was 66.8% (active); that for `CC(=O)c1ccc(OCCN2CCOCC2)cc1` was -0.55%.
Turning to `CCc1nc(C)cn1S(=O)(=O)c1cc(OC)c(C)cc1C`, the inhibition is 67.1% (active).
In the case of `COc1ccc(C(=O)Nc2ccccc2C(=O)N/N=C/c2ccccc2OC)cc1` it was 6.31%; in that of `S=c1[nH]nc(CSCc2ccc(Cl)cc2Cl)n1-c1ccccc1`, 14.5%; in that of `CC(C)c1nccn1S(=O)(=O)c1cc([N+](=O)[O-])ccc1Cl`, 25.1%.
The value for `COC(=O)c1cc(C(=O)N(Cc2ccccc2)c2ccccn2)cc([N+](=O)[O-])c1` was 8.15%.
In the case of `O=C(NCc1ccco1)c1cccn2c(=O)c3c4c(sc3nc12)CCCC4` it was -1.47%; in that of `CCOC(=O)c1c(C2CC2)csc1NC(=O)CSCc1c(C)noc1C`, 100% (active).
Take `N#Cc1ccc(C(=O)Nc2cccc3cccnc23)c(F)c1`: the inhibition was -0.23%.
In the case of `COc1ccc(C(=O)Nc2nc(-c3ccc(S(=O)(=O)N4CCOCC4)cc3)cs2)cc1` it was 80.4% (active); in that of `COc1cc(COCC(O)CN2CCN(Cc3ccc4c(c3)OCO4)CC2)cc(OC)c1OC` (centres undefined), 2.04%; in that of `Cc1ccc(NC(=O)CNCc2ccccn2)cc1S(=O)(=O)N(C)C`, 6.73%.
In the case of `CS(=O)(=O)Nc1cccc(-c2cn3ccccc3n2)c1` it was -2.73%.
The value for `Cc1ccc(C(=O)NNC(=O)c2cccs2)cc1` was 5.96%.
As to `COCCN(C(=O)CCC(=O)Nc1nccs1)C(C(=O)NC(C)(C)C)c1ccc(Cl)cc1` (centres undefined), the inhibition was -1.47%.
In the case of `COc1ccccc1-n1ccnc1SCC(=O)NC(C)(C)C` it was -1.52%; in that of `O=C(CN1CCN(c2ccc(O)cc2)CC1)NC1CCCc2ccccc21` (centres undefined), 94.5% (active); in that of `Cc1cccc(N=Nc2c(C)[nH]n(-c3ccccc3)c2=O)c1`, -1.61%.
In the case of `CCN1CCN(CC(=O)c2cc(OC)c(OC)c(OC)c2)CC1` it was -5.32%; in that of `Cc1ccc(C)c(-n2nnnc2SCC(=O)c2c(N)n(C)c(=O)n(C)c2=O)c1`, -5.78%; in that of `COC(=O)c1nn(-c2cccc(Cl)c2)ccc1=O`, -3.04%.
On to `O=C(CCCN1C(=O)/C(=C/c2ccccc2)SC1=S)Nc1ccc(O)cc1`, for which the inhibition was 56.3% (active).
In the case of `Cc1ccccc1C(=O)OC1OC(=O)C(Cl)=C1Nc1ccccc1` (centres undefined) it was 2.63%; in that of `CN(Cc1ccccc1)c1nc2c(c(=O)[nH]c(=O)n2C)n1CCSc1nc2ccccc2[nH]1`, 95% (active).
The value for `CC(=O)NC(Cc1ccc(F)c(F)c1)C(=O)NC1CCN(C(=O)c2ccc(C)cc2)CC1` (centres undefined) was -6.89%.
In the case of `CCc1ccccc1N1C(=O)C2C3CC(=O)C(c4ccccc43)C2C1=O` (centres undefined) it was 7.01%.
As to `CCCCNC(=O)N1CCN(S(C)(=O)=O)CC1`, the inhibition is -0.76%.
The value for `CCN(CC)S(=O)(=O)c1ccc(N2CCOCC2)c(NC(=O)C2COc3ccccc3O2)c1` (centres undefined) was 26.2%; that for `Cc1nn(C)c(Oc2ccccc2)c1CCNS(=O)(=O)c1ccc(F)cc1` was 97.5% (active).
In the case of `COC(=O)Nc1c(C)n(C)n(-c2ccccc2)c1=O` it was -8.78%.
In the case of `CN(C)c1ccc(C=C2C(=O)OC3(CCCC3)OC2=O)cc1` it was -3.55%; in that of `COc1ccc(NC(=O)COC(=O)c2ccncc2)c(OC)c1`, -3.38%; in that of `CN(C)CCNC(CC(=O)Nc1ccc(Cl)c(Cl)c1)C(=O)O` (centres undefined), -6.23%.
As to `O=C(Nc1cccn(Cc2ccccc2Cl)c1=O)NC1CCCCC1`, the inhibition was 17.9%.
Take `CCCNC(=O)c1c(Cl)cnn1-c1ccc(C)cc1`: the inhibition is 6.12%.
The value for `COC(=O)C1=C(C)N(c2ccc(C)cc2)/C(=C/c2ccc(O)cc2)C1=O` was 97.8% (active); that for `CCc1cccc2c(=O)c(C(=O)NCCCOC)c[nH]c12` was -1.23%; that for `CCOc1ccccc1C(=O)NC1CC2CCCC(C1)N2Cc1ccccc1` (centres undefined) was 16%.
Regarding `CCc1[nH]nc(C(=O)N2CCCC(CNS(=O)(=O)c3cccs3)C2)c1C` (centres undefined), the inhibition is -4.31%.
In the case of `CCn1c(SCC(=O)Nc2nccs2)nnc1-c1ccco1` it was 0.22%; in that of `COc1ccc(OC)c(S(=O)(=O)Nc2cccc(-c3ccc4nncn4n3)c2)c1`, -2.67%; in that of `O=C(Nc1ccc(S(=O)(=O)N2CCc3ccccc3C2)cc1)c1ccccc1`, -4.05%.
The value for `O=C(CN1CCN(c2ccccc2F)CC1)c1ccc2c(c1)OCO2` was 8.93%.
In the case of `COc1cccc(NC(=O)Nc2nnc(N3CCCCC3C)s2)c1` (centres undefined), the inhibition was 3.59%.
In the case of `Cc1ccc2nc(-c3cccnc3)c(NC3CCCC3)n2c1` it was 63.7% (active); in that of `O=[N+]([O-])/C(N=Nc1ccccc1)=N\Nc1ccccc1`, 0.84%; in that of `C=C1C2C[C@H](O)C(C)(C)[C@@]2(O)[C@H](O)C[C@]23C[C@@](C)(O)[C@H](CC[C@H]12)[C@H]3O` (some centres undefined), -5.47%.
The value for `Nc1cccc(-c2cc(-c3ccccc3)nc(-c3cccc(N)c3)n2)c1` was 64% (active).

In general, inhibition refers to the relative decrease from the control value, in per cent.
